Compounds without any hit were thinned out: in the full panel of roughly 79,000, 15% have a hit. Active and inactive are the calls of the source. No stated cut-off is given here; in the data, active means growth inhibition above about 70%; inactive means the rest.
Experiments:
[1] = NCI Yeast Anticancer Drug Screen. Data for the rad50 strain (AID 155);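 further: 0% = growth of vehicle-only cultures of the same strain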; conditions: S. cerevisiae rad50 strain growth inhibition; at 50.0 µM; stronger effect = higher value
Procedure, shortened: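 Readout: growth inhibition relative to vehicle-treated cultures. Compound exposure was carried out in a genetically defined yeast strain deficient in DNA damage repair.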

[2] = NCI Yeast Anticancer Drug Screen. Data for the mec2-1 strain (AID 157); conditions: S. cerevisiae mec2-1 strain, at 50.0 µM, stronger effect = higher value
Procedure, shortened: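 Test agents were screened against the mec2-1 yeast strain, with defined DNA repair or cell cycle alteration. Growth was scored as inhibition against vehicle-only controls.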

[3] = NCI Yeast Anticancer Drug Screen. Data for the sgs1 mgt1 strain (AID 161);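 further: 0% = growth of cultures given vehicle only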; conditions: S. cerevisiae sgs1 mgt1 strain, at 50.0 µM, stronger effect = higher value
Procedure, shortened: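 Read-out: growth inhibition vs vehicle controls. Cells: mutant yeast strain deficient in DNA damage repair.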

[4] = NCI Yeast Anticancer Drug Screen. Data for the cln2 rad14 strain (AID 165);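 further: 0% = growth equal to vehicle treated cultures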; conditions: S. cerevisiae cln2 rad14 strain, at 50.0 µM, stronger effect = higher value
Procedure, shortened: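 Growth of compound-exposed yeast (cln2 rad14 genotype) measured and expressed as inhibition relative to vehicle.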

[5] = NCI Yeast Anticancer Drug Screen. Data for the bub3 strain (AID 167); conditions: S. cerevisiae bub3 mutant strain, at 50.0 µM, stronger effect = higher value
Procedure, shortened: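 Readout: yeast growth inhibition, expressed relative to vehicle-only wells. The test organism is a mutant strain from a panel with lesions in DNA repair or checkpoint genes.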

[6] = NCI Yeast Anticancer Drug Screen. Data for the mlh1 rad18 strain (AID 175); conditions: S. cerevisiae mlh1 rad18 strain growth inhibition; at 50.0 µM; stronger effect = higher value
Procedure, shortened: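 In this whole-cell yeast screen, a strain with altered DNA damage repair is challenged with compound, and its growth is measured against matched vehicle-treated controls.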

Measured: growth inhibition

CCOC(=O)c1c(C)c2c(n1C)CC/C(=C\N1CCN(c3ccccc3)CC1)C2=O
inactive: [1] 0.6% | [2] -1.55% | [3] -19.5% | [4] -14.8% | [5] 2.25% | [6] 18.3%

NC(=O)/C=C/c1ccc([N+](=O)[O-])cc1
inactive: [1] 33% | [2] -6.85% | [3] -9% | [4] -74% | [5] 4.6% | [6] -3.4%

CCOC(=O)c1c(-c2ccccc2)n2c3c(cccc13)CC2
inactive: [1] 6.85% | [2] -5.2% | [3] -6.05% | [4] 6.15% | [5] 6.55% | [6] 27.5%

COCc1c(C)[nH]c2ccc(N(C)C)cc2c1=O
inactive: [1] -6.75% | [2] -3.6% | [3] -14.8% | [4] -42% | [5] -4.9% | [6] -6.55%

[Cl][Pt+2][Cl].[NH-]c1cccc(C(F)(F)F)c1.[NH-]c1cccc(C(F)(F)F)c1
inactive: [1] 2.1% | [2] 12.2% | [3] -6.35% | [4] 7.05% | [5] -22.8% | [6] -11.9%

CC(=O)Nc1ccc2c(Br)ccc3c2c1CC3
inactive: [1] 0.8% | [2] -1.55% | [3] 4.3% | [4] 0.6% | [5] 6.6% | [6] -4.45%

O=C(/C=C/c1cc2ccccc2o1)N1CCN(c2ccccn2)CC1
inactive: [1] 28.6% | [2] 27.6% | [3] 39.2% | [4] 11.3% | [5] 17.9% | [6] 15.8%

Nc1cccc(S(=O)(=O)Nc2ccccc2)c1
inactive: [1] 19.6% | [2] 25.6% | [3] 1.55% | [4] -6.6% | [5] 0.65% | [6] 10%

CC12NN=NC1C(=O)NC2=O (stereo not given)
inactive: [1] 0.85% | [2] -0.75% | [3] 20.6% | [4] 12% | [5] -3.1% | [6] -5.05%

O=[N+]([O-])c1ccc(-n2nnc3ccccc32)nc1
inactive: [1] -3.9% | [2] -4.85% | [3] -7.35% | [4] -16.6% | [5] 7.5% | [6] -9.75%

CCOc1nc(N)nc(C)c1N=Nc1cccc([N+](=O)[O-])c1
inactive: [1] 20.9% | [2] 8.55% | [3] 7% | [4] -7.35% | [5] 36% | [6] 32%

Cc1cc(O[Si](C)(C)C)nc(O[Si](C)(C)C)n1
inactive: [1] 1.7% | [2] -3.7% | [3] 0.15% | [4] -49% | [5] -40.3% | [6] 11.9%

COC(=O)C(N)CSc1ccc([N+](=O)[O-])cc1[N+](=O)[O-] (stereo not given)
inactive: [1] 37.5% | [2] 39.5% | [3] 40.2% | [4] 25.1% | [5] 16.1% | [6] 48.9%

COc1cccc(NC(N)=O)c1
inactive: [1] -15.5% | [2] -14.2% | [3] -9.3% | [4] -9.5% | [5] -10.1% | [6] -19.4%

C/C(=N\O)c1sc(-n2nc(-c3ccccc3)cc2-c2ccccc2)nc1C
inactive: [1] 13.7% | [2] 4.2% | [3] 37.6% | [4] 25.4% | [5] 30.6% | [6] 19.3%

O=S(=O)(Nc1cccc(Cl)c1)c1ccc(Cl)cc1
active: [1] 99.7% | [2] 99.8% | [3] 99.8% | [4] 99.6% | [5] 99.7% | [6] 99.7%

COc1c(C)c2c(c(Br)c1N)COCO2
inactive: [1] 3.75% | [2] 16.9% | [3] -10.7% | [4] 8.95% | [5] -7.05% | [6] -21.6%

C1C[OH+]CC[OH+]CCNCC[OH+]CC[OH+]CCN1.Cl.[Cl-].[Pt+4]
inactive: [1] 8.7% | [2] -9.3% | [3] 6.25% | [4] 10.4% | [5] -3.65% | [6] 7%

CCCCCCCCCCCCOP(=O)(O)OCC(N)C(=O)O (stereo not given)
inactive: [1] 10.7% | [2] 9.2% | [3] -11.4% | [4] -39.8% | [5] -18% | [6] -19.3%

C[N+](C)(N)CCC[N+](C)(C)N
inactive: [1] 12.4% | [2] 5.2% | [3] -3.3% | [4] -29.4% | [5] -52.6% | [6] -3.4%

Nc1nc(-c2ccccc2)cc2ccccc12
inactive: [1] 0.55% | [2] -12.7% | [3] 1.65% | [4] -18.7% | [5] -13.2% | [6] 18.1%

CCC(=O)Oc1c2ccsc2c(OC(=O)CC)c2ccsc12
inactive: [1] 29.1% | [2] 6.6% | [3] 32.1% | [4] -3.2% | [5] 29.4% | [6] 13.7%

COc1ccc(CNc2cnc3ccc(N)cc3n2)cc1OC
inactive: [1] -36.9% | [2] -55.1% | [3] -40.2% | [4] 5.55% | [5] -25% | [6] -30.9%

CC1(C)C=Cc2c(ccc3[nH]c4occc4c(=O)c23)O1
inactive: [1] 23.4% | [2] -21.8% | [3] -16.8% | [4] 14.2% | [5] 11.4% | [6] -0.3%

c1csc(NC(Nc2nccs2)C23CC4CC(CC(C4)C2)C3)n1
inactive: [1] 28.1% | [2] 12.7% | [3] -1.4% | [4] 20.6% | [5] 1.1% | [6] 7.45%

O=C(O)c1cnc2cc3c(cc2c1Nc1cccc(Cl)c1)OCO3
inactive: [1] -2.25% | [2] -4.05% | [3] 4.45% | [4] -27.5% | [5] -8.6% | [6] -12.6%

C(CCN1CCOCC1)CN1CCOCC1
inactive: [1] -3.4% | [2] 4.5% | [3] 0.45% | [4] -4.1% | [5] -10.7% | [6] 1.15%

C=CCc1cc(C(=O)O)ccc1OC
inactive: [1] -36.4% | [2] -23.6% | [3] -16.1% | [4] -1.7% | [5] -30.4% | [6] -13.9%

Cc1onc(-c2c(F)cccc2Cl)c1C(=O)Nc1cc2cc([N+](=O)[O-])ccc2oc1=O
inactive: [1] 12.3% | [2] -13.7% | [3] 2.3% | [4] 8.15% | [5] 2.8% | [6] 12.5%

COc1ccc(C(c2c(O)c3ccccc3oc2=O)N2CCCC2)c(OC)c1 (stereo not given)
inactive: [1] 7.7% | [2] -5.7% | [3] -3.25% | [4] -25.1% | [5] -1.15% | [6] -3.3%

CSc1nc(Cl)nc2c1nc(SC)n2-c1ccccc1
inactive: [1] -8.4% | [2] 7.95% | [3] -0.45% | [4] -8.95% | [5] 16.5% | [6] -15%

CC1=NN(C(=O)c2ccc(Cl)cc2)C(=O)C1N=Nc1ccc(S(=O)(=O)Nc2ccccn2)cc1 (stereo not given)
inactive: [1] -0.85% | [2] 16.8% | [3] 14.7% | [4] 20.2% | [5] -10.6% | [6] 30.7%

CN(CC(=O)NC(=O)c1ccccc1)c1ccccc1
inactive: [1] 4% | [2] -2% | [3] 8.85% | [4] -0.75% | [5] 11% | [6] 3.2%

COc1ccccc1/C=N/NC(=O)CCCCCCCCC(=O)N/N=C/c1ccccc1OC
inactive: [1] 0.95% | [2] -4% | [3] -4.4% | [4] -11.2% | [5] -5.5% | [6] 14.5%

O=C(Cl)c1cc(-c2ccccc2)nc2c(Cl)cccc12
inactive: [1] 46.1% | [2] 39.4% | [3] 43% | [4] 39.1% | [5] 40.5% | [6] 38%

c1cncc(CCc2ccncc2)c1
inactive: [1] -18.9% | [2] -60.9% | [3] -27.2% | [4] 12.3% | [5] -14.2% | [6] 18.6%

CC(=O)OC(c1ccccc1)C1(c2ccccc2)OCCO1 (stereo not given)
inactive: [1] -9.2% | [2] 7.5% | [3] 5.75% | [4] -33% | [5] 1.4% | [6] 17.1%

CC(=O)c1cccc(NC(=O)Oc2ccc(F)cc2Cl)c1
inactive: [1] -2.3% | [2] 29.1% | [3] 18.8% | [4] -13.6% | [5] 12.9% | [6] -1.8%

CC(=O)OCC1OC(Sc2ccc([N+](=O)[O-])cc2)C(OC(C)=O)C(OC(C)=O)C1OC(C)=O (stereo not given)
inactive: [1] 12.3% | [2] -11.8% | [3] -12.1% | [4] -1.35% | [5] -1.05% | [6] 17.9%

NC(N)=N/N=C/c1c(Cl)nc2sccn12
inactive: [1] -11.4% | [2] -64.8% | [3] -17.5% | [4] -30.3% | [5] -8.8% | [6] -5.6%
